Measured values taken from PubChem BioAssay AID493100 (Broad Institute, 2011).
Measured potencies and affinities stand elsewhere. Records with an inconclusive call do not appear. Activity calls are given as the source filed them.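 Rule for the calls: active = decreasing signal in every run, fitted half-effect dose at most ten times the top valid dose; inconclusive = runs disagree, weak flat effect, or poor curve fit; inactive = every run inactive, signal rises included.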

Experiment: blockers of SFLLRN-triggered platelet ATP secretion – cell-based, human platelets, luminescence, dry powder, dose response (AID 493100)
Conditions: SFLLRN-induced ATP dense granule secretion; series mostly up to 35 µM

outcome, inactive:
CC(=O)Nc1cccc(NC(=O)c2cccc(Cl)c2)c1
C/C(=N\NC(=O)c1ccccc1)c1ccc(NC(=O)C(F)(F)F)cc1
CCCC(=O)Nc1cccc(NC(=O)c2ccc(C(F)(F)F)cc2)c1
CCCC(=O)Nc1cccc(NC(=O)c2ccc(C)cc2)c1
CCCC(=O)Nc1cccc(NC(=O)c2ccc(OC)cc2)c1
O=C(Nc1cccc(NC(=O)c2ccccc2Cl)c1)c1ccco1
CCCC(=O)Nc1cccc(NC(=O)c2cccc([N+](=O)[O-])c2)c1
CC(=O)Nc1ccc(/C=N/NC(=O)CC2CCCCC2)cc1
CCCC(=O)Nc1cccc(NC(=O)c2ccc(S(C)(=O)=O)cc2)c1
CCCC(=O)Nc1cccc(NC(=O)c2ccc(F)cc2)c1
C/C(=N\NC(=O)C1CCCC1)c1ccc(Cl)cc1
CCCC(=O)Nc1cccc(NC(=O)c2ccco2)c1
CCCC(=O)Nc1cccc(NC(=O)c2cccc(Oc3ccccc3)c2)c1
CCCCC(=O)Nc1cccc(NC(=O)c2ccccc2Br)c1
CCCC(=O)Nc1cccc(NC(=O)c2ccc(Cl)cc2)c1
CCCC(=O)Nc1cccc(NC(=O)c2cccc(S(C)(=O)=O)c2)c1
CCCC(=O)Nc1cccc(NC(=O)c2ccccc2OC)c1
CC(=O)N/N=C(\C)c1ccc(NC(=O)C2CC2)cc1
O=C(Nc1cccc(NC(=O)c2ccccc2Br)c1)c1ccccc1
CCCC(=O)Nc1cccc(NC(=O)c2cnc3ccccc3c2)c1
NNC(=O)C1CCCC1
CC(=O)Nc1cccc(NC(=O)c2ccccc2Cl)c1
CC(=O)Nc1c(C#N)c(-c2ccccc2)c(C#N)c(=O)n1-c1ccc(C)cc1
O=Cc1ccc(NC(=O)C(F)(F)F)cc1
CCCC(=O)Nc1cccc(NC(=O)c2cccnc2)c1
CCCC(=O)Nc1cccc(NC(=O)c2cccc(-c3ccccc3)c2)c1
CC(=O)c1ccc(NC(=O)C(F)(F)F)cc1
